Shown are actives, neighbours in structure and some others; about 19% of the full set was active somewhere.
KB-V1 MDR tox = kills drug-selected multidrug resistant KB-V1 cells | KB-V1 MDR cells viability, CellTiter-Glo, 72 h | Potency, µM (highest dose often 46.1 µM), most hits filed as cytotoxic | 400,000 compounds, 3.4% hits; note: nearly all actives have a fitted effect of over 60% in size
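Drug-selected KB-V1 cells, grown in DMEM lacking phenol red with 10% FBS, receive compound titrations; after three days at 37 degrees C, surviving cell ATP is quantified by CellTiter-Glo luminescence and responses normalized and curve-fitted.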
DT40 TDP1 no CPT = qHTS for Inhibitors of human tyrosyl-DNA phosphodiesterase 1 (TDP1): qHTS in cells in absence of CPT; DT40 Tdp1-/- hTDP1 cells, no CPT, ATP luminescence, 48 h; Potency, µM (highest dose often 46.2 µM), inactives show at the highest dose activity change, negative = growth inhibition, most hits filed as inhibitors; 420,000 compounds, 15% hits; AID 686978, 2013; note: nearly all actives have a fitted effect of over 55% in size
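Growth kinetics read by CellTiter-Glo luminescence after ≥48 hr at 37 °C. Cells: DT40 Tdp1-/- stably carrying human TDP1, 400 per well, compound exposure in the absence of CPT (DMSO vehicle).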
KB-3-1 tox = KB-3-1 parental cell cytotoxicity; KB-3-1 viability, CellTiter-Glo ATP luminescence, 72 h; Potency, µM (top dose mostly 46.1 µM), most hits filed as cytotoxic; 400,000 compounds, 1.4% hits; note: nearly all actives have a fitted effect of over 60% in size
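Viability of parental KB-3-1 cells, measured by CellTiter-Glo luminescence, followed a 72 h incubation at 37 °C with pinned compounds in phenol-red-free DMEM containing 10% FBS.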
HT1080-NT tox = kills 2HG-producing HT-1080-NT fibrosarcoma cells | HT-1080-NT fibrosarcoma viability, CellTiter-Glo ATP luminescence, 48 h | Potency, µM (highest dose often 46.1 µM), for the others: top-dose activity, negative = less viability, usual class: cytotoxic | 360,000 compounds, 1.6% hits;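 note: NT is the 2HG producing partner of a matched IDH1 knockdown line; 0% = DMSO-treated cells and -100% = media-only wells without cells; nearly all actives have a fitted effect of over 55% in size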
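Viability of the 2HG-overproducing fibrosarcoma line after 48 hours of compound exposure at 37 degrees C was determined by luminescence with CellTiter-Glo, and concentration-effect curves were then fitted and categorized.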
HT1080 IDH1KD tx = kills HT-1080 cells with IDH1 knockdown; 360,000 compounds, 2% hits; Potency, µM (series often up to 46.1 µM), without a hit: at the top dose activity, negative = toxicity, most hits filed as cytotoxic; HT-1080 IDH1 knockdown viability, ATP luminescence, 48 h; AID 686971;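 note: 0% = DMSO wells and -100% = cell-free medium wells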
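Luminescent ATP read-out (CellTiter-Glo, 10 min at room temperature) after 48 h compound exposure at 37 °C gave viability of IDH1-knockdown HT-1080 cells. Activity was normalised to DMSO and cell-free wells, then fitted as concentration-response curves.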
DT40 TDP1 CPT = growth inhibition of DT40 Tdp1-/-;hTDP1 cells with camptothecin (screen for TDP1 inhibitors); chicken DT40 Tdp1-/-;hTDP1 cells + 20 nM CPT, ATP luminescence, 48 h; Potency, µM (top dose mostly 46.2 µM), for the others: at the top dose activity change, negative = growth inhibition, most hits filed as inhibitors; 420,000 compounds, 12% hits; note: nearly all actives have a fitted effect of over 55% in size
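Chicken DT40 Tdp1-/- cells stably complemented with human TDP1 were seeded at 400 cells/well in medium containing 20 nM camptothecin, exposed to pin-transferred compounds, and grown at 37 °C for at least 48 hr. Viability was read as ATP luminescence.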
Numbers without * were called inactive; i = inactive; ? = inconclusive; . = no result given. Calls come from the whole dose curve; as a rule, active = well fitted curve in the direction sought with a large enough effect; inconclusive = small, poorly fitted or top-dose-only effect, or another doubt; inactive = no such curve, though single readings can be large; an effect the other way counts as inactive or inconclusive. Unless noted, % is set by controls: 0 for no effect and ±100 for the full control effect; potency is the fitted concentration of half-maximal effect.

SMILES	KB-V1 MDR tox	DT40 TDP1 no CPT	KB-3-1 tox	HT1080-NT tox	HT1080 IDH1KD tx	DT40 TDP1 CPT
CCOc1ccc(-n2c(-c3ccccc3)c[nH]c2=S)cc1	i	?	i	-27%	-23%	?
CCOC(=O)c1cccc(NC(=O)NCc2ccc3c(c2)CCN3C(=O)CC)c1	i	?	i	.	.	-23%
CC(C)c1ccc(OCC(=O)Nc2c3c(nn2C(C)(C)C)CS(=O)(=O)C3)cc1	?	?	i	-3%	0%	12µM*
COc1cc(-c2nnc(SCC(=O)NCc3ccccc3Cl)o2)cc(OC)c1OC	i	?	i	.	.	?
Cc1ccn(CCC(=O)N2CCc3ccccc32)n1	i	-26%	i	2%	10%	-3%
COc1cccc(N2CCN(C(=O)c3ccc(CS(=O)c4ccccc4C)o3)CC2)c1 (configuration not stated)	?	0.58µM*	1µM*	0.46µM*	0.73µM*	0.52µM*
COC(=O)[C@]12CCCCC=C1N(Cc1cccc3ccccc13)C(=O)[C@H](CC(=O)N1CCN(C(=O)c3ccco3)CC1)C2	i	?	i	?	?	?
Cc1ccc(S(=O)(=O)N(CC(O)CN2CCOCC2)c2cccc([N+](=O)[O-])c2)cc1 (configuration not stated)	i	-5%	i	0%	-9%	-9%
COC(=O)c1c(NC(=O)/C=C/c2ccc3c(c2)OCO3)sc(C)c1C	i	-15%	i	-18%	-3%	-7%
C/C(=N\NC(=O)C(=O)Nc1cccc(Cl)c1C)c1ccncc1	21µM*	15µM*	i	12%	?	21µM*
COC(=O)c1cccc(NC(=O)NC(=O)c2ccccc2Cl)c1	i	-13%	i	?	-19%	-5%
Cc1ccc(CNC(=O)Cn2c(=O)n(-c3ccc(Cl)cc3)c(=O)c3c(C)c(C)sc32)cc1	?	-4%	i	.	.	-8%
C=C1C[C@@H]2C[C@@H]2CN(S(=O)(=O)c2ccc(C)cc2)[C@@H]1COCc1ccccc1	?	8.2µM*	?	-26%	?	8.2µM*
COC(=O)Cn1ncc(N2CC(C)OC(C)C2)c(Cl)c1=O (configuration not stated)	i	3%	i	23%	17%	15%
COCCCNC(=O)Cc1c(C)c2c(cc(C)c3c(C(C)(C)C)coc32)oc1=O	5.2µM*	1.3µM*	5.2µM*	4.1µM*	2.9µM*	1.3µM*
NC(=O)c1cc2n(n1)C(C(F)(F)F)CC(c1ccco1)N2 (configuration not stated)	?	19%	?	14%	16%	-1%
COc1ccc(OC)c(C2NC(=O)NC(C)=C2C(=O)OC2CCCCC2)c1 (configuration not stated)	i	-8%	i	-13%	-15%	?
O=C(OC(C(=O)Nc1cc(Cl)cc(Cl)c1)c1ccccc1)C1=COCCO1 (configuration not stated)	?	18µM*	i	0%	-1%	?
O=C(CS(=O)(=O)c1cccc2nsnc12)NCc1ccccc1	?	4%	i	.	.	-11%
O=S(=O)(NCCc1csc(-c2ccc(F)cc2)n1)c1ccc(F)cc1F	i	21µM*	?	.	.	16µM*
CCCCn1c(O)c(N=NC(=O)c2ccco2)c2ccccc21	16µM*	18µM*	i	-11%	-8%	?
CC(C)NC(=S)NCc1cccnc1	i	-9%	i	17%	18%	-2%
CCOC1=C2CN(S(=O)(=O)c3ccc(C)cc3)C(c3cccc(Cl)c3)CC2N(S(=O)(=O)c2ccc(Cl)cc2)C(c2ccccc2)C1 (configuration not stated)	i	?	5.2µM*	13%	18%	?
CC1(C(=O)Nc2ccc3c(c2)OCCO3)CCN1C(=O)Cc1ccc(-c2ccccc2)cc1 (configuration not stated)	18µM*	?	?	?	?	?
O=C1CC(c2ccc(F)cc2)Cc2nc(N3CCOCC3)ncc21 (configuration not stated)	?	?	i	2%	11%	-21%
SMILES	KB-V1 MDR tox	DT40 TDP1 no CPT	KB-3-1 tox	HT1080-NT tox	HT1080 IDH1KD tx	DT40 TDP1 CPT
CNc1ncnc2c1ncn2[C@H]1CN(Cc2ccco2)C[C@@H](CO)O1	i	-12%	i	0%	10%	1%
N=c1n(CCN2CCCCC2)c2ccccc2n1CC(O)c1cccc(Br)c1 (configuration not stated)	?	16µM*	?	23µM*	?	15µM*
CCN(CC)S(=O)(=O)c1ccc(N2CCCC2)c(NS(=O)(=O)c2ccccc2)c1	i	?	i	0%	-3%	23µM*
COc1cccc(C(O)c2nc(-c3ccccc3OC)cs2)c1 (configuration not stated)	i	?	i	-7%	0%	?
COc1ccc(C(=O)N(Cc2cc(OC)c(OC)c(OC)c2)C2CCS(=O)(=O)C2)cc1Cl (configuration not stated)	i	-13%	i	.	.	-11%
O=C(CCC(=O)c1ccccc1)Nc1ccc(C(=O)O)cc1	i	?	i	-7%	-9%	?
O=C(C[C@@H]1C/C=C\C[C@H](Cc2ccc(F)cc2)C(=O)OC[C@H]2CCCN2C1=O)N[C@H](CO)Cc1ccccc1	i	15µM*	i	11%	1%	13µM*
NC1(C(=O)O)CC(C(=O)O)C1 (configuration not stated)	.	-5%	.	.	.	-2%
CCc1nnc(SCC(=O)Nc2ccc(N3CCN(S(C)(=O)=O)CC3)cc2)o1	i	-26%	i	6%	0%	?
Cc1nc2cc3c(=O)n(C)cnc3cc2n1Cc1ccccc1	i	16µM*	i	-5%	-1%	-15%
CCc1ccc(S(=O)(=O)Nc2c(C)nn(C)c2C)cc1	i	11µM*	?	-6%	-13%	11µM*
CC(C)c1ccc(S(=O)(=O)c2nnn3c2nc(NC2CCCC2)c2sccc23)cc1	i	-16%	i	.	.	9%
Cc1nc(Nc2nc3ccccc3o2)nc2c1CCCC2	i	.	i	.	.	.

High-throughput results (PubChem)
